FBPA coupling cs = qHTS Assay for Inhibitors of Fructose-1,6-bisphosphate Aldolase from Giardia Lamblia: Coupling assay counterscreen. activity change, negative = inhibition, % at 58.2 µM, hits read low. coupling enzyme system counterscreen, AmpLite Red fluorescence. 0.67% of 290,000 active; in the data active means activity change below about -30%
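Final compound at 57.5 uM, incubated 10 min at RT with coupling enzyme reagent (glyceraldehyde-3-phosphate), then 20 min with substrate and AmpLite Red detection. Fluorescence read at 525/598 nm; tests interference with the coupling assay, not aldolase inhibition.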
USP1-UAF1 inh = Inhibitors of USP1/UAF1: Primary Screen. Ubiquitin carboxyl-terminal hydrolase 1 (Homo sapiens), O94782. recombinant USP1/UAF1, Ub-Rhodamine cleavage fluorescence. Potency, µM (top dose mostly 57.1 µM), inactives show at the top dose activity change, negative = inhibition, most hits filed as inhibitors. AID 743255, 2014. 0.23% of 390,000 active; further: potency means the concentration at half of the fitted maximal effect; nearly all actives have a fitted effect of over 60% in size
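1 nM enzyme complex + cpd, 15 min RT; start with Ub-Rho 150nM final; kinetic fluorescence ex 480/em 540, 6 reads q60 s. Buffer 50mM HEPES pH 7.8, 0.5mM EDTA, 0.1 mg/ml BSA, 1mM TCEP, 0.01% Tween-20.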
TrxR1 inh = qHTS Assay for Inhibitors of Mammalian Selenoprotein Thioredoxin Reductase 1 (TrxR1): qHTS; Thioredoxin reductase 1, cytoplasmic (Rattus norvegicus), O89049; recombinant rTrxR1, NADPH fluorescence consumption, selenite substrate; Potency, µM (series often up to 114 µM), for the others: at the highest dose activity change, negative = inhibition, most hits filed as inhibitors; 1% of 390,000 active; AID 588453, 2011; further: potency means the concentration at half of the fitted maximal effect; nearly all actives have a fitted effect of over 65% in size
Target sequence (O89049 whole entry, looked up): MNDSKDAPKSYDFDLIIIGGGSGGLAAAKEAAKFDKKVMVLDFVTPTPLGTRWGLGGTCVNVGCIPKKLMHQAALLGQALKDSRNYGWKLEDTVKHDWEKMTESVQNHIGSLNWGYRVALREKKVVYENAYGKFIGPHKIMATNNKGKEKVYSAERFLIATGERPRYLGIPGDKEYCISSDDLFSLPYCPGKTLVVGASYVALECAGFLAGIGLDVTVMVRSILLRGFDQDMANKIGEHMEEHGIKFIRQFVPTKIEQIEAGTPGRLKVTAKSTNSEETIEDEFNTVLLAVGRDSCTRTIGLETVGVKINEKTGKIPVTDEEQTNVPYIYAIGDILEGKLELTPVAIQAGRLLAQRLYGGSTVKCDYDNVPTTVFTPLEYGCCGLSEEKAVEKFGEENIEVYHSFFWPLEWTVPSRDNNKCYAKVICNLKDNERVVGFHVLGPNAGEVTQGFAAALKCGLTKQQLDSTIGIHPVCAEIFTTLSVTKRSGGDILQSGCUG
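Rat TrxR1 (90 nM in the dispensed reagent) was pre-reduced with 400 uM NADPH for 5 min at room temperature, then incubated with compound for 15 min. After 400 uM selenite was added, NADPH fluorescence (Ex 340/Em 450 nm) was followed for 8 min.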
GALK inhibitor = qHTS Assay for Inhibitors of Human Galactokinase (GALK); Purified GALK, Kinase-Glo residual ATP luminescence; 0.007% of 270,000 active; Potency, µM (doses to about 57.5 µM), inactives show top-dose activity change, negative = inhibition, hits mostly inhibitors; further: potency means the concentration at half of the fitted maximal effect
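Quantitative HTS: GALK 5 nM, ATP 35 uM, galactose 100 uM, 1 h room temperature, then luciferase-based ATP detection.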
TrxR1 substrate = qHTS Assay for Substrates of Mammalian Selenoprotein Thioredoxin Reductase 1 (TrxR1): qHTS. 0.01% of 390,000 active. purified TrxR1 substrate turnover, NADPH consumption readout. Potency, µM (top dose mostly 114 µM), for inactives: top-dose activity change, negative = substrate turnover; further: potency means the concentration at half of the fitted maximal effect; nearly all actives have a fitted effect of over 50% in size
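Rat TrxR1, dispensed at 90 nM, was prereduced with 400 uM NADPH (final) for 5 min at ~22 deg C, then incubated with compound 15 min before 400 uM selenite. A first-read NADPH fluorescence drop versus no-compound background flagged substrates.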
Numbers without * were called inactive; [ ] = another dose, or the depositor's remark. In the library only some 1.5% were active in any assay of this set; here they are far more common. Unless noted, the call rests on the fitted dose curve; in most records, active means well fitted curve in the direction sought with a large enough effect; inconclusive means small, poorly fitted or top-dose-only effect, or another doubt; inactive means no such curve, though single readings can be large; an effect the other way counts as inactive or inconclusive. On the % scale 0 is the no-effect control and ±100 the full control effect.

What do the screens show for `CN(C(=O)Nc1ccccc1)C1CCS(=O)(=O)C1` (stereo not given)?
FBPA coupling cs: 1.7; USP1-UAF1 inh: -12.6%; TrxR1 inh: 2.8%; GALK inhibitor: -2.1%; TrxR1 substrate: 8.9%[57.1 µM]

What do the screens show for `O=c1[nH]c2cc3c(cc2cc1CN(Cc1cccs1)Cc1nnnn1Cc1ccco1)OCCO3`?
FBPA coupling cs: -10.7; USP1-UAF1 inh: inconclusive; TrxR1 inh: 15.8µM*; GALK inhibitor: -3.0%; TrxR1 substrate: 27.1%

Results for O=[N+]([O-])c1ccc(Sc2cccc3cccnc23)c2cccnc12 ?
FBPA coupling cs: -33.9*; USP1-UAF1 inh: -18.0%; TrxR1 inh: 13.8%; GALK inhibitor: 0.8%; TrxR1 substrate: -1.0%

How did O=C(CCl)Nc1c2c(nn1-c1ccccc1)CSC2 do in these assays?
FBPA coupling cs: -0.1; USP1-UAF1 inh: -8.3%; TrxR1 inh: 12.6µM*; GALK inhibitor: -1.9%; TrxR1 substrate: -3.1%

What do the screens show for `O=C(CN1CCN(c2ccc([N+](=O)[O-])cc2)CC1)c1ccccc1`?
FBPA coupling cs: -1.6; USP1-UAF1 inh: -23.7%; TrxR1 inh: inconclusive; GALK inhibitor: 5.2%; TrxR1 substrate: 9.4%[57.1 µM]

Results for COC(=O)c1ccc([C@H]2Nc3ccc(S(=O)(=O)Nc4cccc(C)c4)cc3[C@H]3C=CC[C@H]32)cc1 ?
USP1-UAF1 inh: -26.5%; TrxR1 inh: inconclusive; TrxR1 substrate: 4.2%

Results for CC(=O)c1ccc(NC(=O)CN2CCN(c3ncccn3)CC2)cc1 ?
FBPA coupling cs: -54.8*; USP1-UAF1 inh: -9.4%; TrxR1 inh: -7.2%; GALK inhibitor: 0.8%; TrxR1 substrate: -6.0%

What do the screens show for `O=C(O)c1ccc2c3c(ncnc13)-c1ccccc1C2=O`?
FBPA coupling cs: -27.0; USP1-UAF1 inh: -22.8%; TrxR1 inh: 10µM*; GALK inhibitor: 3.1%; TrxR1 substrate: -13.1%

How did O=[N+]([O-])c1ccc(O/N=[N+](\[O-])N2CCCC2)c([N+](=O)[O-])c1 do in these assays?
TrxR1 inh: 17.8µM*; TrxR1 substrate: -7.2%

How did CC(=O)Oc1ccccc1/C=C/c1ccc2ccccc2[n+]1C do in these assays?
FBPA coupling cs: -1.9; USP1-UAF1 inh: -19.6%; TrxR1 inh: 20µM*; GALK inhibitor: 9.9%; TrxR1 substrate: -13.4%

Results for CCOC(=O)/C(C#N)=C\c1cc(C)n(-c2ccccc2)c1C ?
FBPA coupling cs: -3.3; USP1-UAF1 inh: -11.0%; TrxR1 inh: -13.3%; GALK inhibitor: 0.3%; TrxR1 substrate: -13.1%

Results for CN(C)c1ccc(Cc2cc3c(O)ccc(O)c3cc(Cc3ccc(N(C)C)cc3)c2=O)cc1 ?
USP1-UAF1 inh: inconclusive; TrxR1 inh: 11.2µM*; TrxR1 substrate: -13.4%

Results for COc1cc2nc(N3CCCCC3)nc(NC3CC3)c2cc1OC ?
TrxR1 inh: -4.2%; TrxR1 substrate: 81.5%

Results for O=[N+]([O-])C(/C=C(\Cl)[N+](=O)[O-])=C1N(Cc2ccc(Cl)nc2)CCN1Cc1ccc(Cl)nc1 ?
FBPA coupling cs: -4.3; USP1-UAF1 inh: 12.5%; TrxR1 inh: 1.78µM*; GALK inhibitor: -6.1%; TrxR1 substrate: -9.5%

What do the screens show for `CCN1CCN(C2=C(NS(=O)(=O)c3ccc(NC(C)=O)cc3)C(=O)c3ccccc3C2=O)CC1`?
USP1-UAF1 inh: -26.4%; TrxR1 inh: 22.7%; GALK inhibitor: 1.7%; TrxR1 substrate: -3.7%

Results for Cc1cc(Sc2nnc(/N=C/N(C)C)s2)c2ccccc2n1 ?
FBPA coupling cs: 4.8; USP1-UAF1 inh: -12.9%; TrxR1 inh: 2.51µM*; GALK inhibitor: -1.1%; TrxR1 substrate: -3.4%

How did CCCCC/C=C\C/C=C\C=C\[C@@H](O)C/C=C\CCCC(=O)O do in these assays?
FBPA coupling cs: 1.3

Assay outcomes as filed in PubChem BioAssay.
